Screening results deposited in PubChem BioAssay by National Center for Advancing Translational Sciences (NCATS).
Most compounds without a hit are left out; they make up all but 3.3% or so of the library.
RE007 growth inh – qHTS Assay for Inhibitors of the HIV-1 protein Vpr; Potency, µM (doses to about 92.2 µM), inactives show at the highest dose activity change, negative = less growth, most hits filed as inhibitors; AID 651644, 2012; S. pombe RE007 Vpr strain, BacTiter-Glo ATP luminescence, 24 h; 360,000 compounds, 0.21% hits; active = well fitted falling curve with a large enough effect; inconclusive = small, poorly fitted or top-dose-only effect; inactive = no such curve, though single readings can be large or run the other way; note: % is set by controls: 0 for no effect and ±100 for the full control effect; nearly all actives have a fitted effect of over 50% in size
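Fission yeast strain RE007, carrying one chromosomally integrated HIV-1 vpr copy, was seeded at OD 0.01 in PMG+AL medium with 23 nL pinned compound. After 24 h at 30 °C and 99% humidity, viability was read by BacTiter-Glo luminescence.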
AmpC no deterg – qHTS Inhibitors of AmpC Beta-Lactamase (assay without detergent) | P00811 | AmpC nitrocefin hydrolysis, absorbance 480 nm, 0.0001% Triton | Potency, µM (highest dose often 57.1 µM), inactives show at the highest dose activity change, negative = inhibition, most hits filed as inhibitors | 330,000 compounds, 0.52% hits | AID 485341, 2010;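 note: plate controls were no compound for no effect and no enzyme for full effect; nearly all actives have a fitted effect of over 20% in size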
Target sequence (P00811 whole entry, looked up): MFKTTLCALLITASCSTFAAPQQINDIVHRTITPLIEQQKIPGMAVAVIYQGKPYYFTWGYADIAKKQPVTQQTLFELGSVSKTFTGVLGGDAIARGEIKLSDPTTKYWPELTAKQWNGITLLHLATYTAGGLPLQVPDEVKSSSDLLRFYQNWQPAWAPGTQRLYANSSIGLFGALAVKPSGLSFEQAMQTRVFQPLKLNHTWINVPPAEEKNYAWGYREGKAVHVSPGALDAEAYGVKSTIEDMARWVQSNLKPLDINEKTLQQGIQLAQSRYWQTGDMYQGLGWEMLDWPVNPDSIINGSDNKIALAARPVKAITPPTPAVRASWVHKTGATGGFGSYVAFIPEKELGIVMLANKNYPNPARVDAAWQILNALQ
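20 mM phosphate pH 7.0 + 0.01% (detergent screen) or 0.0001% Triton X-100; 5.3 nM AmpC reagent; cpd preinc 15 min RT; nitrocefin (800 uM stock) to start; A480 q20 s × 4 min; Activity was normalised to no-enzyme and no-compound control wells.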
Sm TGR block – qHTS Assay for the Inhibitors of Schistosoma Mansoni Peroxiredoxins; Schistosoma mansoni thioredoxin glutathione reductase (TGR), Q962Y6; purified TGR, DTNB reduction, TNB absorbance 405 nm; Potency, µM (series often up to 114 µM), inactives show at the top dose activity change, negative = inhibition, hits mostly inhibitors; 360,000 compounds, 3% hits; note: % is set by controls: 0 for no effect and ±100 for the full control effect; nearly all actives have a fitted effect of over 60% in size
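Kinetic colorimetric format: TGR-catalysed, NADPH-driven DTNB reduction monitored via TNB absorbance. Enzyme dispensed at 20 nM; compound exposure 15 min at room temperature before reaction start.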
TbPYK inhibitor – qHTS of Trypanosoma Brucei Inhibitors; TbPYK enzyme, Kinase-Glo Plus ATP luminescence, 45 min; Potency, µM (series often up to 76.8 µM), without a hit: at the highest dose activity, negative = inhibition, hits mostly inhibitors; 410,000 compounds, 0.12% hits; AID 624173, 2012; note: % is set by controls: 0 for no effect and ±100 for the full control effect; nearly all actives have a fitted effect of over 50% in size
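TbPYK + substrate in 50 mM TEA pH 7.2, 100 mM KCl, 10 mM MgCl2, 0.05% BSA, 0.01% Tween-20; cpd pinned; ADP 130 uM final; 45 min RT; Kinase-Glo Plus 10 min; luminescence endpoint.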
SARS PLpro yeast – qHTS of Yeast-based Assay for SARS-CoV PLP; S. cerevisiae expressing SARS-CoV PLpro, growth rescue; Potency, µM (highest dose often 32.9 µM), inactives show at the top dose activity, positive = growth rescue, hits mostly activators; 330,000 compounds, 0.19% hits; AID 485353, 2010; calls by dose curve; note: 0% is about no effect; nearly all actives have a fitted effect of over 55% in size
AmpC inh detg – qHTS Inhibitors of AmpC Beta-Lactamase (assay with detergent). AmpC hydrolysis of nitrocefin, absorbance 480 nm, 0.01% Triton. 370,000 compounds, 0.041% hits. Potency, µM (series often up to 114 µM), without a hit: top-dose activity change, negative = inhibition, most hits filed as inhibitors. P00811. AID 485294, 2010;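 note: 0% = no-compound wells and -100% = no-enzyme wells; nearly all actives have a fitted effect of over 25% in size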
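AmpC (5.3 nM in the dispensed reagent) in 20 mM phosphate pH 7.0 with 0.01% (detergent screen) or 0.0001% Triton X-100 was preincubated with compounds for 15 min at room temperature. Nitrocefin was then added from an 800 uM solution, and hydrolysis was followed at 480 nm.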
Starred values were filed as active, the others as inactive; ? = inconclusive; / = no result shown; [ ] = remark or other dose. Unless noted, calls come from the whole dose curve; as a rule, active = well fitted curve in the direction sought with a large enough effect; inconclusive = small, poorly fitted or top-dose-only effect, or another doubt; inactive = no such curve, though single readings can be large; an effect the other way counts as inactive or inconclusive. Potency is the fitted concentration of half-maximal effect.

SMILES	RE007 growth inh	AmpC no deterg	Sm TGR block	TbPYK inhibitor	SARS PLpro yeast	AmpC inh detg
CCc1ccc(-c2nc(CS(=O)CC(=O)NC3CC3)c(C)o2)cc1 (stereo not given)	3.2%	1.2%	3.98µM*	4.7%	8.7%	-10.1%
Cc1cccc(C(=O)Nc2ccc(N3CCC(N4CCCCC4)CC3)c(C(=O)O)c2)c1	/	/	0.4%	-2.4%	/	-2.6%
CSc1ccc(C(=O)C2CCCN(C(=O)c3nn(C)c(=O)c4ccccc34)C2)cc1 (stereo not given)	8.5%	-6.9%	14.1µM*	-1.7%	-1.8%	?
CCCC(NC(=O)CCl)c1ccccc1 (stereo not given)	9.3%	-7.7%	44.7µM*	-3.4%	25.7%	10.6%
COc1ccc(S(=O)(=O)Cc2ccc(C(=O)N3CCOCC3)o2)cc1	11.2%	-2.0%	28.2µM*	-3.6%	5.8%	?
COc1cc(CNc2ccc(N3CCCC3)cc2)cc(Cl)c1OC	-13.6%	-10.7%	/	?	-1.4%	8.0%
CCc1ccccc1NC(=O)c1ncoc1-c1ccco1	/	/	-0.3%	-1.5%	/	-3.0%
CCCOc1ccc(/C(O)=C2/C(=O)C(=O)N(CCN(C)C)C2c2ccco2)cc1 (stereo not given)	0.1%	-28.6%	44.7µM*	4.3%	-0.1%	1.5%
COc1ccc(CCN(C)CCC(=O)Nc2cc(C)ccc2C)cc1OC	-4.1%	22.7%	29.7%	-15.6%	0.9%	2.3%
CC(=O)Oc1ccc(N(C(C)=O)S(=O)(=O)c2ccc(C)cc2C)c2ccccc12	11.7%	1.7%	-2.7%	2.2%	-14.0%	-12.7%
Cc1c(N=Nc2c(O)[nH]c(=S)[nH]c2=O)c(=O)n(-c2ccccc2)n1C	7.4%	-16.2%	-4.8%	-30.1%	-4.1%	-0.4%
Cc1ccc(S(=O)(=O)N(C(=O)c2ccncc2)c2ccc(OC(=O)c3ccncc3)c3ccccc23)c(C)c1	-0.5%	67.3%	17.8µM*	-14.0%	-6.2%	-4.6%
O=C(NCCCN1CCOCC1)C1CCC(=O)N1CCc1ccccc1 (stereo not given)	-7.4%	-14.1%	89.1µM*	1.5%	-1.3%	?
COc1ccc(NC(=O)c2c(NCc3ccc(C)o3)sc3c2CCC(C)C3)c(OC)c1 (stereo not given)	/	/	28.2µM*	-20.4%	/	16.6%
O=C(CSc1nnc(Cc2ccccc2)n1Cc1ccco1)NC12CC3CC(CC(C3)C1)C2	-0.4%	-3.8%	-7.3%	11.3%	-4.8%	3.1%
CC(=O)Cc1cc2cc([N+](=O)[O-])ccc2oc1=O	3.8%	-2.5%	-1.2%	-2.0%	-1.5%	0.1%
Cc1c(N2C(=O)/C(=C/C3CC=CCC3)SC2=S)c(=O)n(-c2ccccc2)n1C (stereo not given)	17.2%	-6.7%	7.94µM*	-15.9%	-1.3%	-6.6%
CCOC(=O)c1c(/N=C/c2c(O)n(-c3cccc(C)c3)c(=O)[nH]c2=O)sc2c1CCCC2	-18.2%	-12.5%	89.1µM*	-26.2%	2.7%	?
FCCCOc1ccc(-c2nccc(-c3ccc(Cl)cc3)n2)cc1	16.5%	0.112µM*	3.3%	-1.3%	2.9%	4.8%
O=[N+]([O-])c1c(O)c(Cl)cc(Cl)c1Cl (tested in a mixture with another compound)	-8.5%	/	/	-6.4%	/	/
C=CCn1c(SCC(=O)Nc2ccc(OC)cc2)nc2c([nH]c3ccccc32)c1=O	-13.9%	-53.9%	10.7%	1.4%	-4.1%	-14.2%
Cc1ccc(C(=O)NC(=S)Nc2ccc(S(=O)(=O)N3CCN(C)CC3)cc2)cc1	5.4%	75.2%	28.2µM*	-14.0%	1.2%	?
Cc1csc2ncc(C(=O)N3CCCc4ccccc43)c(=O)n12	4.7%	3.55µM*	5.0%	-7.3%	1.8%	?
CN(CC(=O)Nc1ccc(N2CCOCC2)cc1)Cc1c(O)ccc2ccccc12	-18.5%	-3.5%	0.398µM*	-0.3%	-11.1%	-1.7%
CN1CCc2c(sc3c2C(=O)NC(/C=C\c2ccccc2)N3)C1 (stereo not given)	-6.3%	-4.2%	10µM*	-19.4%	0.9%	0.7%
SMILES	RE007 growth inh	AmpC no deterg	Sm TGR block	TbPYK inhibitor	SARS PLpro yeast	AmpC inh detg
CCc1ccc(CNC(=O)CCN2C(=O)COc3ccccc32)cc1	/	/	6.6%	0.2%	/	-5.8%
O=C(/C=C/C(Cl)(Cl)Cl)Nc1ccc(Cl)cc1	?	/	/	1.3%	/	/
Cc1ccccc1Cn1c(=O)n(Cc2ccc(Cl)cc2)c(=O)c2cccnc21	/	/	2.0%	1.1%	/	-4.1%
O=S(=O)(c1ccc(NC(=S)NC2CCCC2)cc1)N1CCCC1	?	-38.2%	-23.3%	0.4%	1.3%	2.3%
COc1ccc(C2CC(c3cccc(OC)c3)n3nc(N)nc3N2)cc1 (stereo not given)	-1.3%	-14.6%	-0.9%	-4.1%	-0.2%	-8.7%
CCNC(=S)Nc1cc(-c2ccc(Cl)cc2)[nH]n1	0.6%	-43.0%	0.891µM*	-2.3%	-5.5%	1.3%
COc1ccc(CNC(=O)COC(=O)/C=C/c2ccco2)cc1	-4.2%	-10.7%[11.4 µM]	35.5µM*	-0.2%	0.7%	-7.8%
CNC(=S)Nc1cccc(-c2cnc3ccccc3n2)c1	-2.9%	-29.9%	11.2µM*	4.6%	-2.0%	?
OC[C@H]1O[C@@H](n2cnc3c2NC=NC[C@@H]3O)C[C@H]1O	/	/	/	0.0%	/	/
C/C=C/C=C\C(=O)Nc1cccc(C2=NOC3(C2)C[C@H](C(N)=O)N(C(=O)/C=C/C)C3)c1 (stereo not given in full)	5.0%	39.0%	2.82µM*	-20.8%	1.9%	-4.0%
Cc1ccc(C)c(-c2nnc(NC(=O)c3ccc([N+](=O)[O-])o3)o2)c1	-16.1%	-20.3%	35.5µM*	-10.4%	-26.8%	3.0%
CC/C=C(\C(=O)N[C@H]1C(=O)N2C(C(=O)OCOC(=O)C(C)(C)C)=C(COC(N)=O)CS[C@H]12)c1csc(N)n1	/	/	/	-8.3%	/	/
Cc1cc(C)nc(NC(=O)c2cnc3sccn3c2=O)n1	11.5%	39.8µM*	-1.2%	-7.7%	-6.4%	?
CC12CCC(C(=O)N(CSC(=S)N/N=C\c3ccccc3O)C1=O)C2(C)C (stereo not given)	19.0%	-23.6%	20µM*	1.5%	8.5%	-3.5%
CCOc1ccccc1NC(=O)c1c(NCc2sccc2C)sc2c1CCC(C)C2 (stereo not given)	/	/	-2.0%	-13.4%	/	-9.8%
CCn1nc(C)c(Br)c1C(=O)Sc1ccccc1Cl	-3.1%	-21.5%	8.91µM*	-4.1%	-0.4%	0.4%
COc1cc(C=C2C(=O)NC(=O)NC2=O)ccc1OCc1ccc([N+](=O)[O-])cc1	18.9%	-52.1%	25.1µM*	?	-0.5%	-10.3%
